# Data: the supplement of paper PMC10127200
# Structures can show the parent of a compound that is named as a salt.
# How the values were obtained:
# Assay in all cases: Euclidean distance of Cell Painting phenotypic profile (signed KS, 77 features) to DMSO centroid (dimensionless distance); 5 or 10 uM (library dependent); higher = stronger phenotypic change vs DMSO (phenoactivity)
# Settings in all cases: 48 h
# [1] = tested on: 786-O
# Summary of the method: (§1)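 Five cancer lines and a healthy fibroblast line received library compounds at 10 or 5 uM (library-dependent, 0.1% DMSO final) for 48 h. Stained cells were imaged confocally at 20X (9 fields/well). Harmony extracted 77 features, each scored as a signed Kolmogorov-Smirnov statistic against same-plate vehicle wells. Profiles were plate-position corrected, correlation-weighted and replicate-averaged at the top dose. Phenoactivity is the Euclidean distance from each profile to the median vehicle profile.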
# [2] = tested on: A549
# Summary of the method: as §1
# [3] = tested on: DU145
# Summary of the method: as §1
# [4] = tested on: FB
# Summary of the method: as §1
# [5] = tested on: HEPG2
# Summary of the method: as §1
# [6] = tested on: OVCAR4
# Summary of the method: as §1
Compound,Euclidean distance [1],Euclidean distance [2],Euclidean distance [3],Euclidean distance [4],Euclidean distance [5],Euclidean distance [6]
CC(C)N1CCN(c2ccc(Nc3ncc4cc5n(c4n3)C3(CCCCC3)CNC5=O)nc2)CC1,3.19,1.63,2.41,3.71,2.1,2.34
CC1COc2c(N3CCN(C)CC3)c(F)cc3c(=O)c(C(=O)O)cn1c23 (configuration not stated) [Ofloxacin],1.01,0.65,0.81,0.702,0.545,1.25
CCN(CC)CCOC(=O)c1ccc(N)cc1Cl [Chloroprocaine HCl],0.962,0.947,0.943,0.861,0.503,1.07
CC(=O)OCC(=O)[C@@]1(O)CC[C@H]2[C@@H]3CCC4=CC(=O)CC[C@]4(C)[C@H]3C(=O)C[C@@]21C [Cortisone acetate],1.03,0.746,1.1,1.06,0.755,1.67
Nc1ccc(-c2ccc3ncc4ccc(=O)n(-c5cccc(C(F)(F)F)c5)c4c3c2)cn1 [Torin 2],5.09,3.59,1.08,1.45,1.26,2.88
COC[C@H](NC(=O)c1cnc(C)s1)C(=O)N[C@@H](COC)C(=O)N[C@@H](Cc1ccccc1)C(=O)[C@@]1(C)CO1 [Oprozomib (ONX 0912)],5.53,4.48,5.47,4.12,4.53,4.85
Cc1onc(-c2ccccc2)c1-c1ccc(S(N)(=O)=O)cc1 [Valdecoxib],1.12,1.19,0.983,1.21,0.509,1.58
Cc1ncc([N+](=O)[O-])n1C [Dimetridazole],1.08,0.82,1.15,0.783,0.672,0.957
O=C(COc1cccc2c(=O)[nH]ccc12)c1ccccc1,1.49,1.09,0.747,0.832,0.68,0.6
COc1cc(F)c(F)c(Nc2ccc(I)cc2F)c1NS(=O)(=O)C1(C[C@H](O)CO)CC1 [Refametinib (RDEA119. Bay 86-9766)],2.91,2.51,2.83,3.57,1.79,2.27
Cc1ccc(C)c(OCCCC(C)(C)C(=O)O)c1 [Gemfibrozil],1.23,0.801,1.51,1.06,1.97,1.02
N[C@H](C(=O)O)[C@H](O)c1ccc(O)c(O)c1 [Droxidopa],0.967,0.876,0.724,0.744,1.01,0.873
O=C(NCCCNc1nc(Nc2cccc(NC(=O)N3CCCC3)c2)ncc1I)c1cccs1,2.35,4.29,3.26,3.8,2.12,4.44
NS(=O)(=O)c1ccccc1 [Benzenesulfonamide],1.16,0.87,1.05,1.27,0.909,0.962
O=C(O)C(Cc1ccccc1[N+](=O)[O-])=NNc1nc(-c2ccc(Cl)c(Cl)c2)cs1 (mixture of isomers),0.716,1.16,0.992,2.32,0.514,0.642
COC(=O)[C@@H]1CC2=CC(=O)CC[C@]2(C)[C@@]23O[C@@H]2C[C@@]2(C)[C@@H](CC[C@@]24CCC(=O)O4)[C@H]13 [Eplerenone],1.18,0.666,0.81,0.974,1.38,0.746
CC/C(=C(/CC)c1ccc(O)cc1)c1ccc(O)cc1 [Diethylstilbestrol],0.795,0.688,0.96,0.826,0.721,0.682
C[C@H]1O[C@@H](O[C@H]2CC[C@@]3(C)[C@@H](CC[C@]4(C)[C@@H]3C=C[C@]35OC[C@@]6(CCC(C)(C)C[C@H]63)[C@@H](O)C[C@]54C)[C@]2(C)CO)[C@H](O)[C@@H](O[C@@H]2O[C@H](CO)[C@@H](O)[C@H](O)[C@H]2O)[C@H]1O [Saikosaponin A],1.06,2.42,2.17,1.52,0.854,2.14
N=C(N)N/N=C/c1c(Cl)cccc1Cl [Guanabenz Acetate],1.25,1.29,1.12,0.609,0.842,1.77
COc1c(N2CCNC(C)C2)c(F)cc2c(=O)c(C(=O)O)cn(C3CC3)c12 (configuration not stated) [Gatifloxacin],0.648,0.598,0.774,0.851,0.876,1.07
CCCCCCCCCCCCC[N+](C)(C)Cc1ccccc1 [Benzalkonium chloride],2.54,2.29,2.89,1.54,2.12,2.53
CCNC(=O)c1[nH]nc(-c2cc(Cl)c(O)cc2O)c1-c1ccc(OC)cc1,2.94,3.74,2.8,3.65,3.19,2.79
C=CCN1CCCC1CNC(=O)c1cc2nn[nH]c2cc1OC (configuration not stated) [Alizapride HCl],0.796,1.43,1.04,1.13,1.28,0.984
Cc1cc(N2CCN([C@@H]3CN[C@H](C(=O)N4CCSC4)C3)CC2)n(-c2ccccc2)n1 [Teneligliptin hydrobromide],1.1,1.09,2.06,1.2,1.21,1.33
CCCCN(Cc1ccc(C(=O)NO)cc1)C(=O)Nc1ccccc1 [Nexturastat A],1.18,1.83,2.03,3.14,1.55,2.05
Oc1c(Br)cc(Br)c2cccnc12 [Broxyquinoline],0.96,0.988,1.01,1.03,0.735,0.981
COc1ccccc1N1CCN(CCN(C(=O)C2CCCCC2)c2ccccn2)CC1,0.724,1.67,1.84,3.28,2.11,4.14
